Compound activity as filed in PubChem.
IMPase Li inh: IMPase inhibition in cells with lithium potentiation | CHO-M1 cells, IP1 TR-FRET (IP-One), carbachol + lithium | Potency, µM (series often up to 59.4 µM), for the others: top-dose activity, negative = IMPase inhibition, actives largely listed as inhibitors | 210,000 tested, 0.35% active | AID 1457;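 note: IP1 builds up when IMPase is blocked and the TR-FRET signal falls; potency is the fitted concentration of half-maximal effect; plate controls were basal vehicle for no effect and high inhibitor control for full effect; nearly all actives have a fitted effect of over 50% in size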
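IP1 accumulation measured by competitive TR-FRET in lysed CHO-M1 cells after 30 min compound exposure at 37C, with a small lithium addition to potentiate weak responses. Hill-equation AC50 from ratio and donor-channel data.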
NPSR antag: blocks cAMP signaling of the human neuropeptide S receptor. CHO-NPSR cells, cAMP TR-FRET, antagonist mode. Potency, µM (titrated, usually from 38.3 µM), without a hit: at the top dose activity change, negative = inhibition, most hits filed as inhibitors. 220,000 tested, 1% active. AID 1461; note: potency is the fitted concentration of half-maximal effect; nearly all actives have a fitted effect of over 50% in size
IMPase cell inh: membrane-permeable compound that blocks inositol monophosphatase; 120,000 tested, under 10 active; inhibition (IP1 accumulation), % at 46.1 µM; CHO-M1 cells, IP1 accumulation, HTRF TR-FRET ratio; active = well fitted curve in the direction sought with a large enough effect in the signal ratio, not every such curve was filed as active; inconclusive = small, poorly fitted or top-dose-only effect, or a change in a side signal; inactive = no such curve, though single readings can be large or run the other way; the % refers to the signal ratio;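 note: cells stimulated with carbachol in lithium chloride buffer; plate controls were DMSO basal wells for no effect and reference inhibitor wells for full effect; higher means more IMPase inhibition seen as more IP1 and lower FRET ratio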
Target sequence (P97697 whole entry, looked up): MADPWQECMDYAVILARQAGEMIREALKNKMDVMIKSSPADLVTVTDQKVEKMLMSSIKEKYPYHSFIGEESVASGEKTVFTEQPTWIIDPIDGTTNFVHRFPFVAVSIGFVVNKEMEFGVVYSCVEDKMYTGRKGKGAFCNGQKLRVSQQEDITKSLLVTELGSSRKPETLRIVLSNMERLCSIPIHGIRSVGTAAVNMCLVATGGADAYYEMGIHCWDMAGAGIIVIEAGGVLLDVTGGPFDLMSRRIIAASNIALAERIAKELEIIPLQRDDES
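Carbachol-driven Gq signalling in CHO-M1 cells (2000/well) generates IP1. Compounds that block IMPase raise IP1 and so reduce the FRET signal from Eu-anti-IP1 and d2-IP1 after a 10 min room-temperature lysis.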
* hit, by the source's call; [ ] = another dose, or the depositor's remark. Shown is part of a subset that was picked to be rich in hits. Unless noted, calls come from the whole dose curve; as a rule, active = well fitted curve in the direction sought with a large enough effect; inconclusive = small, poorly fitted or top-dose-only effect, or another doubt; inactive = no such curve, though single readings can be large; an effect the other way counts as inactive or inconclusive. Unless noted, % is set by controls: 0 for no effect and ±100 for the full control effect.

`O=C(/C=C/c1ccco1)NC(=S)Nc1nc(-c2ccc3ccccc3c2)cs1` gave IMPase Li inh 1% and NPSR antag 1.3µM*.
`O=C(O)c1cccc(Nc2cc(Cl)c3nonc3c2[N+](=O)[O-])c1` gave IMPase Li inh -2% and NPSR antag 5%.
COc1cc([C@@H]2c3cc4c(cc3[C@@H](O)[C@H]3COC(=O)[C@H]23)OCO4)cc(OC)c1O[Si](C)(C)C(C)(C)C was read as NPSR antag 10µM*.
Screening CCN(CC)Cc1c(O)ccc2c(C)c(CC(=O)OC)c(=O)oc12 returned IMPase Li inh 10µM*, NPSR antag 10%[46.1 µM] and IMPase cell inh -23.
For COc1ncc2nc(-c3cn(C)c4ccccc34)c(=O)n(C[C@H]3CCCO3)c2n1 the results were IMPase Li inh -2%.
Screening Cc1ccc(-n2c(=S)[nH]c3nc4c(cc3c2=O)COC(C)(C)C4)cc1 returned IMPase Li inh 2% and NPSR antag inconclusive.
`Nc1ccn([C@H]2O[C@@H](COP(=O)(O)O)[C@@H](O)[C@H]2O)c(=O)n1` gave IMPase Li inh 6%.
COc1ccc(C2c3sc(=O)[nH]c3SC3C4CCC(C4)C23)cc1OC (centres undefined) was read as IMPase Li inh 7%, NPSR antag 7.9µM* and IMPase cell inh -2.
`COc1ccc(CCN2C(=O)C(O)=C(C(=O)c3ccco3)C2c2cccs2)cc1OC` (centres undefined) gave IMPase Li inh 6.3µM*, NPSR antag 23%[46.1 µM] and IMPase cell inh inconclusive.
COc1ccc(NS(=O)(=O)c2cc(NC(=O)C3CCCO3)ccc2N2CCCCC2)cc1 (centres undefined) was read as IMPase Li inh -6% and NPSR antag 10µM*.
`Cc1cc(N/N=C/c2ccc(Cl)cc2Cl)nc(NCc2ccccc2)n1` gave IMPase Li inh 21% and NPSR antag inconclusive.
For COc1ccc([C@H]2c3cc(OC)c(OC)cc3C[C@@H](C)[C@@H]2C)cc1OC the results were IMPase Li inh 12%.
Screening CCCC(=O)Nc1c2c(nc3ccccc13)N(c1ccccc1)CC2 returned IMPase Li inh -4% and NPSR antag 20%.
For Brc1ccc(-c2ccc(/C=N/Nc3nc4ccccc4[nH]3)o2)cc1 the results were IMPase Li inh 2%, NPSR antag inconclusive and IMPase cell inh -3.
For C=CCOC(=O)C1=C(C)NC(SCC)=C(C#N)C1c1ccc(Cl)cc1 (centres undefined) the results were IMPase Li inh 11%[38.3 µM], NPSR antag 10µM* and IMPase cell inh 3.
Screening O=C1c2ccccc2C(=O)c2c(Nc3cc4c5c(ccc6c7ccc8c9c(cc(Nc%10cccc%11c%10C(=O)c%10ccccc%10C%11=O)c(c3c56)c97)-c3ccccc3C8=O)C(=O)c3ccccc3-4)cccc21 returned IMPase Li inh 2%.
CC(=O)NCCc1cc2ccc(C)c(C)c2[nH]c1=O was read as IMPase Li inh -3%[38.3 µM], NPSR antag -5%[46.1 µM] and IMPase cell inh 1.
Screening COc1ccc2c(c1)C(=O)[C@@H](OC(=O)Nc1cc(OC)c(OC)c(OC)c1)[C@H](c1ccc(OC)c(Br)c1)O2 returned IMPase Li inh 11%.
For Cc1cc(O)cc(O)c1C(=O)OC1(C)C(=O)C=C2C=C(/C=C/CO)OC=C2C1=O (centres undefined) the results were IMPase Li inh 3%.
COc1ccccc1OCC(O)Cn1c(=N)n(Cc2ccccc2)c2ccccc21 (centres undefined) was read as IMPase Li inh 10%[38.3 µM], NPSR antag 4%[46.1 µM] and IMPase cell inh 6.
For CCCCNS(=O)(=O)c1ccc2nc(-c3cccnc3)cc(C(=O)NCCCOC)c2c1 the results were IMPase Li inh 1% and NPSR antag -5%.
Screening CCc1c(C)nc2ccc(Br)cc2c1Cl returned IMPase Li inh 11µM*, NPSR antag 13%[46.1 µM] and IMPase cell inh -13.
Screening Cc1nc(N(C)C)c2sc(=S)n(C)c2n1 returned IMPase Li inh 4%[38.3 µM], NPSR antag 10%[46.1 µM] and IMPase cell inh inconclusive.
For OC(CNCCC1C=Nc2ccccc21)Cn1c2ccc(Cl)cc2c2cc(Cl)ccc21 (centres undefined) the results were IMPase Li inh 14% and NPSR antag 10µM*.
For Cc1cccc2nc3c(nc12)-c1ccccc1C3=O the results were NPSR antag 19%.
`C=CCCCCCC` gave IMPase Li inh -7%.
For O=C(NC[C@H]1CCCCN1)c1cc(OCC(F)(F)F)ccc1OCC(F)(F)F the results were IMPase Li inh 2% and IMPase cell inh -5.
For COc1ccc(OC)c(C2C(C(=O)c3cc4ccccc4o3)=C(O)C(=O)N2c2cc(C)on2)c1 (centres undefined) the results were IMPase Li inh 11µM*, NPSR antag inconclusive and IMPase cell inh inconclusive.
`COc1ccc(-n2c(-c3ccc(Cl)cc3)c[n+]3c2CCc2ccccc2-3)cc1` gave IMPase Li inh 9% and NPSR antag -15%.
Screening O=[N+]([O-])c1cc(/C=N\Nc2nccs2)ccc1O returned IMPase Li inh 25%[38.3 µM], NPSR antag 2.5µM* and IMPase cell inh 5.
For Cc1c(Cl)sn(-c2ccc(Cl)cc2)c1=O the results were IMPase Li inh 20% and NPSR antag 2.5µM*.
For O=C(COc1ccccc1[N+](=O)[O-])N/N=C/c1ccc(O)c([N+](=O)[O-])c1 the results were IMPase Li inh 13% and NPSR antag -23%.
COc1ccc(-c2nnc3n2N=C(C)CS3)cc1 was read as IMPase Li inh -14%[38.3 µM], NPSR antag -20%[46.1 µM] and IMPase cell inh 5.
CNC(=O)[C@@H]1O[C@@H](n2cnc3c(NCc4cccc(I)c4)ncnc32)[C@H](O)[C@@H]1O was read as IMPase cell inh 1.
